Among the data in PubChem BioAssay AID463 (The Scripps Research Institute Molecular Screening Center, 2006) are inhibition values, retold here.

The whole screen tested about 56,000 compounds, of which about 710 (1.3%) were called active. Shown is part of a subset that was picked to be rich in actives. Unmarked numbers belong to inactive results.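 The calls were made as follows: active = inhibition above the mean inhibition of all tested compounds plus 3 SD (cut at about 28% in these data); inactive = the rest.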

The nature of the test: Jurkat cell viability reduction – Jurkat E6.1, 60K MLSMR library, cytotoxicity control, primary screen (AID 463). The note with it: Jurkat E6.1 viability, ATP luminescence, 48 h; at 4 µM; hits give high values.
`CCCCN=C(N)/C(C(=O)OCC)=C(\O)c1ccc(OC)cc1`: the inhibition was -0.7%.
As for `CCOc1cc(CN2CCN(C(=O)CC(C)C)CC2)ccc1OC`, the figure is -0.1%; as for `CS(=O)(=O)c1ccc2nc(NC(=O)C3CCCCC3)sc2c1`, 5.6%.
As for `O=C(CSc1nnc(-c2ccco2)n1-c1ccccc1)NCCc1ccccc1`, the figure is 0.2%; as for `Cc1cc(N(C)C)cc(C)[n+]1[O-]`, -7.1%.
As for `COc1ccc(-c2n[nH]c(C)c2-c2ccc(OC)c(OC)c2)c(O)c1`, the figure is 52% (active); as for `CCCC(=O)Nc1ccc(C(=O)NCCCn2ccnc2)cc1`, -15.7%.
For the compound `COc1ccc(-c2cc(C(F)(F)F)n3nc(C(=O)N4CCOCC4)c(Cl)c3n2)cc1`, the inhibition is -9.2%.
For `CC1CN(c2cc(=O)n(-c3cccc(Br)c3)c(=O)[nH]2)CC(C)O1` (stereo not given), the inhibition is 1.2%.
Consider `CC(C)(O)C#Cc1ccc(C(=O)N2CCC(C(N)=O)(N3CCCCC3)CC2)cc1`, for which the inhibition is -6.2%.
Consider `CCOC(=O)Cc1csc(NC(=O)CN(C)S(=O)(=O)c2ccc3c(c2)CCC(=O)N3)n1`, for which the inhibition was -0.9%.
With `C=CCn1c(=N)n(CC(O)COc2ccc(OC)cc2)c2ccccc21` (stereo not given) the figure was -0.5%; with `CCOc1cccc(-n2nnnc2-c2ccc(OC)cc2)c1`, 86.8% (active).
With `O=C1CCC(Cc2ccccc2)N1` (stereo not given) the figure was 0.5%; with `CCOC(=O)CSc1nnc(CNc2nc(-c3ccccc3)cs2)n1C`, 0%; with `Cc1cc(Nc2cccc(C)c2C)n2ncnc2n1`, 2.2%.
With `COC(=O)C1C(=O)c2c([nH]c(C(=O)OCCSC)c2C)CC1C` (stereo not given), the inhibition is -3.9%.
Turning to `COc1cc(Cl)c(S(=O)(=O)n2cnc(C)c2)cc1Cl`, the inhibition is 2.3%.
With `Cc1ccccc1C(=O)NCCN=C1NS(=O)(=O)c2ccccc21` the figure was 3.3%.
With `NC(=O)CSC1=Nc2ccccc2C2=NC(CCC(=O)NCc3ccc(F)cc3)C(=O)N12` (stereo not given) the figure was 4.5%.
As for `Cc1ccc(S(=O)(=O)Nc2ccc3ncccc3c2)cc1`, the figure is 69.4% (active); as for `COC(=O)c1[nH]c2ccccc2c1NS(=O)(=O)c1ccc(OC)cc1OC`, -1.9%.
Consider `O=C(Nc1ccc(S(=O)(=O)N2CCCC2)cc1Cl)C1=COCCO1`, for which the inhibition was 10.5%.
As for `Cc1cc(Nc2cccc(F)c2)n2ncnc2n1`, the figure is 0.2%.
With `Cc1cc(/C=N/n2cnnc2)c(C)n1-c1ccc2ncccc2c1` the figure was 1%; with `Cc1cccc(-n2c(O)c(C=Nc3ccccc3N)c(=O)[nH]c2=O)c1`, 46.2% (active).
With `COc1c(C)cccc1C(=O)Nc1cc(Cl)ccc1N1CCOCC1` the figure was -1%.
In the case of `OCCNCCCCOc1ccccc1F`, the inhibition was 3%.
Turning to `O=C1c2ccccc2-c2ncnc3c(N4CCOCC4)cc(N4CCOCC4)c1c23`, the inhibition is 6.4%.
As for `CCC(c1nnnn1Cc1ccccc1)N(Cc1cc2cc(OC)ccc2[nH]c1=O)CC1CCCO1` (stereo not given), the figure is -4.6%.
With `COc1ccc(S(=O)(=O)N2CCOCC2)cc1C(=O)Nc1nc2ccccc2s1` the figure was -2.5%; with `COc1ccc(N=Cc2c(O)[nH]c3ccccc23)cc1OC`, 39.2% (active).
As for `CC(=O)OC(C(=O)NCCc1ccccc1)c1cccnc1` (stereo not given), the figure is -5.8%; as for `COc1cc(C2C(C#N)=C(C)NC3=C2C(=O)CC(C)(C)C3)ccc1O` (stereo not given), 5%.
As to `O=C1CCC(C(=O)Nc2ccc(OC(F)F)cc2)N1` (stereo not given), the inhibition is 0.7%.
With `CC(=O)Oc1cccc(N2C(=O)C3CC=C(Cl)CC3C2=O)c1` (stereo not given) the figure was -1.4%.
`CCN1CCCC1CNc1ncnc2c1[nH]c1ccc(F)cc12` (stereo not given): the inhibition was 3.2%.
With `CCN(CC)S(=O)(=O)c1cccc(C(=O)Nc2ccccc2)c1` the figure was 29.7% (active); with `CCOC(=O)C1CCN(C(c2cc3cc(C)cc(C)c3[nH]c2=O)c2nnnn2C2CCCCC2)CC1` (stereo not given), -0.3%; with `COc1nc(Oc2ccc(=O)n(C)n2)nc(N(C)C)n1`, 4.9%.
Regarding `N#Cc1nc(-c2ccc(OCc3ccccc3)cc2)oc1NCCCN1CCOCC1`, the inhibition is -3.2%.
Consider `O=C(c1ccco1)N1CCN(C(=O)C2CC(c3ccc(Cl)c(Cl)c3)=NO2)CC1` (stereo not given), for which the inhibition was -1.7%.
Turning to `CC(C)Cc1cc(C(=O)Nc2cc(Br)ccc2O)no1`, the inhibition is 60.7% (active).
With `Cc1ccccc1CN1CCN(C(=O)c2cccc(F)c2)CC1` the figure was -5%.
`Nc1nonc1-c1nc2ccccc2n1CCC(=O)O`: the inhibition was 1.7%.
With `O=C(CN1CCN(S(=O)(=O)c2ccc(F)cc2)CC1)Nc1ccccc1F` the figure was -6%; with `NC(=O)c1ccsc1NC(=O)c1ccco1`, -2.4%.
On to `CCOC(=O)COc1ccc(Cl)cc1C1NC(=O)NC(C)=C1C(C)=O` (stereo not given), for which the inhibition was -2.2%.
Regarding `COc1ccc(OCc2cccc(C(=O)N3CCCC3)c2)cc1`, the inhibition is -5.2%.
As to `Cc1ccc(N(CC(O)CN2CCCC2)S(=O)(=O)c2ccccc2)cc1` (stereo not given), the inhibition was 2.6%.
With `Cc1cc(C)cc(N(CC(=O)Nc2c(C)n(C)n(-c3ccccc3)c2=O)S(C)(=O)=O)c1`, the inhibition is -5.2%.
Consider `Cc1cc(C)nc(NC(=O)C(C)N2C(=O)c3ccccc3C2=O)n1` (stereo not given), for which the inhibition is -2.7%.
As to `O=C(Nc1ccc2c(c1)nc1n2CCCCC1)c1cc(S(=O)(=O)N2CCOCC2)ccc1Cl`, the inhibition is 34.5% (active).
As for `CCn1nnc(NC(=O)c2cc(Cl)c(OC)c(Cl)c2)n1`, the inhibition was -2%.
With `O=C(O)c1ccc(F)c(S(=O)(=O)Nc2ccccc2)c1` the figure was 6.8%; with `COc1ccc(C)c(Cn2c(-c3nonc3N)nc3ccccc32)c1`, 75.3% (active).
As for `COc1ccc(Cn2nnc3c(=O)[nH]c(C4CCN(C(=O)c5ccccc5Cl)CC4)nc32)cc1`, the figure is -2.8%; as for `CCOc1ccc(Cn2nnc(C(=O)NCc3ccccc3)c2N)cc1`, 2.3%; as for `CCC(C)Sc1nnc(-c2c[nH]c3ccccc23)n1CCOC` (stereo not given), 6%.
With `CC(=O)Oc1ccc(C)cc1N1C(=O)c2ccc(C(=O)O)cc2C1=O` the figure was -10.1%.

The term inhibition denotes the relative decrease from the control value, in per cent.
